Measured values reported in PubChem BioAssay.

Test: NFkB reporter suppression in cystic fibrosis bronchial cells – cell-based, uHTS hits, panel, cytotoxicity readout, dose response (AID 624344)
Details: CF bronchial epithelial cells, PAF-induced NFkB reporter inhibition, with PAF, run 1; at 79 µM (top of the series) unless noted

Compared with CC1(C)Cc2c(ccc3ccccc23)C(=O)N1, CCn1c(=O)c2c(cnn2C)c2ccccc21 is higher in inhibition: 106% for the first, 117% for the second.

Compared with CCOC(=O)c1c(C)cc2c(CO)n[nH]c(=O)c2c1C, CCc1cc(-c2[nH]ncc2-c2ccc(OC)cc2)c(O)cc1O is higher in inhibition: 104% for the first, 115% for the second.

Compared with COc1cccc(NC(=O)Nc2nnc(CC(=O)Nc3ccccc3)s2)c1, NC(c1csc(NC(=O)Nc2cccc(Cl)c2)n1)c1ccccc1Cl (stereo not drawn) is higher in inhibition: 90.4% for the first, 96.3% for the second.

First: CCOC(=O)COc1ccc2ccccc2c1/C=C/[N+](=O)[O-]
Second: COc1ccc(/C=C/C(=O)c2cc(F)ccc2OC(=O)c2ccccc2C)cc1OC
The inhibition of the first is higher: 100% for the first, 4.66% for the second.

Compared with O=C(Nc1ccc(Br)c2ccccc12)c1ccc2ccccc2c1O, O=C1OC(c2ccccc2)(c2cc(Br)ccc2O)c2ccccc21 (stereo not drawn) is lower in inhibition: 112% for the first, 105% for the second.

Going from COc1cc(-c2cnc3c(NC=O)cc(-c4ccc(C)cc4)cn23)cc(OC)c1OC to COc1ccccc1NC(=O)c1cc2c(CO)cnc(C)c2oc1=Nc1ccc(OC)c(OC)c1, the inhibition rises from 70.3% to 73.4%.

Cc1ccc(CNc2ncnc3ccc(-c4ccoc4C)cc23)o1 and Clc1ccc(-c2csc3ncnc(N4CCc5ccccc5C4)c23)cc1 are the same in inhibition: 103% for the first, 103% for the second.

Going from O=[N+]([O-])C1C(c2ccccc2)C12c1ccccc1-c1ccccc12 (stereo not drawn) to O=C(c1ccccc1)C1OC1C(=O)c1ccccc1 (stereo not drawn), the inhibition rises from 99.1% to 101%.

Going from COc1ccc(COc2cc(-c3cccc(OC)c3)nc3ccc(NC(=O)c4cccnc4)cc23)cc1 to COc1ccc(C(=O)Nc2cccc(NC(=O)c3ccc(OC)c(OC)c3)n2)cc1OC, the inhibition rises from 98.7% to 106%.

Going from CC(=O)c1c(O)cc2c3c1OC(C)(C)C1CCC(C)(CC31)O2 (stereo not drawn) to C=C1C(=O)O[C@H]2C[C@H]1[C@@H](OC(C)=O)C/C(C)=C/CC/C(C)=C\CC[C@]2(C)O, the inhibition falls from 111% to 107%.

Going from COc1ccc(-n2nnnc2S(=O)(=O)Cc2ccc(C(=O)O)cc2)cc1 to COc1ccc(C2=Nn3c(nnc3-c3ccncc3)SC2)cc1, the inhibition rises from 74.7% to 81.7%.

Compared with CC1CCc2c(sc3ncnc(N4CCOCC4)c23)C1 (stereo not drawn), C=C1C(=O)O[C@@H]2[C@H]1CC[C@H](C)[C@]1(O)CCC(=O)[C@@]21C is lower in inhibition: 114% for the first, 101% for the second.

Going from CC(C)(C)OC(=O)NCC(=O)Oc1cc2oc(=O)cc(-c3ccccc3)c2cc1Cl to COc1cc2c(c(OC)c1OC)-c1ccc(NCc3ccccc3)c(=O)cc1C(NC(C)=O)CC2 (stereo not drawn), the inhibition falls from 117% to 94.4%.

Going from COc1ccc(S(=O)(=O)N2c3ccc(F)cc3CCC2C)cc1 (stereo not drawn) to COc1ccccc1NS(=O)(=O)c1ccc(-c2cnc(C3CC3)o2)cc1, the inhibition falls from 98.8% to 82.8%.

First: Cc1[nH]nc2c1-c1nc3ccccc3nc1C(C)(C)C2
Second: Cn1c(SC2=CS(=O)(=O)c3ccccc32)nc2ccccc21
The inhibition of the first is higher: 113% for the first, 101% for the second.

First: COc1ccc([C@]2(C(C)C)ON(c3ccccc3C(F)(F)F)C2=O)cc1
Second: CC(C)n1c(SCc2ccccc2F)nc2c1c(=O)n(C)c(=O)n2C
The inhibition of the first is higher: 103% for the first, 96% for the second.

First: C=C(C)[C@@H]1CC[C@]2(C(=O)O)CC[C@]3(C)[C@H](CC[C@@H]4[C@@]5(C)CC[C@H](O)C(C)(C)[C@@H]5CC[C@]43C)[C@@H]12
Second: C[C@]12CCC(O)CC1CCC1C2CC[C@]2(C)C(c3cc(C(F)(F)F)n[nH]3)CCC12 (stereo partly drawn)
The inhibition of the first is lower: 47.9% for the first, 121% for the second.

First: CNc1ccc2ncc(-c3ccc(OC)c(OC)c3)n2n1
Second: O=C(Nc1cccnc1)c1sc2cccc(F)c2c1Cl
The inhibition of the first is higher: 106% for the first, 76.8% for the second.

Going from O=C(NCCc1ccccc1)c1coc(=O)c(Br)c1 to CN1CCN(S(=O)(=O)c2ccc(Sc3nnnn3-c3ccccc3)c([N+](=O)[O-])c2)CC1, the inhibition rises from 84% to 109%.

For COc1ccccc1-c1cc(NC=O)c2ncc(-c3ccc(F)cc3)n2c1, the inhibition was 97.7% [at 39.5 µM].

Test: as above
Details: CF bronchial epithelial cells, PAF-induced NFkB reporter inhibition, with PAF, run 2; at 79 µM (top of the series) unless noted

Compared with CC1(C)Cc2c(ccc3ccccc23)C(=O)N1, CCn1c(=O)c2c(cnn2C)c2ccccc21 is lower in inhibition: 111% for the first, 103% for the second.

Going from CCOC(=O)c1c(C)cc2c(CO)n[nH]c(=O)c2c1C to CCc1cc(-c2[nH]ncc2-c2ccc(OC)cc2)c(O)cc1O, the inhibition rises from 95.8% to 104%.

Compared with COc1cccc(NC(=O)Nc2nnc(CC(=O)Nc3ccccc3)s2)c1, NC(c1csc(NC(=O)Nc2cccc(Cl)c2)n1)c1ccccc1Cl (stereo not drawn) is higher in inhibition: 85.1% for the first, 101% for the second.

Going from CCOC(=O)COc1ccc2ccccc2c1/C=C/[N+](=O)[O-] to COc1ccc(/C=C/C(=O)c2cc(F)ccc2OC(=O)c2ccccc2C)cc1OC, the inhibition falls from 97.5% to 90.3%.

Going from O=C(Nc1ccc(Br)c2ccccc12)c1ccc2ccccc2c1O to O=C1OC(c2ccccc2)(c2cc(Br)ccc2O)c2ccccc21 (stereo not drawn), the inhibition rises from 104% to 116%.

Compared with COc1cc(-c2cnc3c(NC=O)cc(-c4ccc(C)cc4)cn23)cc(OC)c1OC, COc1ccccc1NC(=O)c1cc2c(CO)cnc(C)c2oc1=Nc1ccc(OC)c(OC)c1 is higher in inhibition: 70.5% for the first, 93.8% for the second.

Compared with Cc1ccc(CNc2ncnc3ccc(-c4ccoc4C)cc23)o1, Clc1ccc(-c2csc3ncnc(N4CCc5ccccc5C4)c23)cc1 is higher in inhibition: 89.6% for the first, 112% for the second.

Compared with O=[N+]([O-])C1C(c2ccccc2)C12c1ccccc1-c1ccccc12 (stereo not drawn), O=C(c1ccccc1)C1OC1C(=O)c1ccccc1 (stereo not drawn) is higher in inhibition: 106% for the first, 109% for the second.

First: COc1ccc(COc2cc(-c3cccc(OC)c3)nc3ccc(NC(=O)c4cccnc4)cc23)cc1
Second: COc1ccc(C(=O)Nc2cccc(NC(=O)c3ccc(OC)c(OC)c3)n2)cc1OC
The inhibition of the first is lower: 95.2% for the first, 102% for the second.

Compared with CC(=O)c1c(O)cc2c3c1OC(C)(C)C1CCC(C)(CC31)O2 (stereo not drawn), C=C1C(=O)O[C@H]2C[C@H]1[C@@H](OC(C)=O)C/C(C)=C/CC/C(C)=C\CC[C@]2(C)O is lower in inhibition: 99% for the first, 97.5% for the second.

Compared with COc1ccc(-n2nnnc2S(=O)(=O)Cc2ccc(C(=O)O)cc2)cc1, COc1ccc(C2=Nn3c(nnc3-c3ccncc3)SC2)cc1 is lower in inhibition: 102% for the first, 76.5% for the second.

Compared with CC1CCc2c(sc3ncnc(N4CCOCC4)c23)C1 (stereo not drawn), C=C1C(=O)O[C@@H]2[C@H]1CC[C@H](C)[C@]1(O)CCC(=O)[C@@]21C is higher in inhibition: 101% for the first, 108% for the second.

Going from CC(C)(C)OC(=O)NCC(=O)Oc1cc2oc(=O)cc(-c3ccccc3)c2cc1Cl to COc1cc2c(c(OC)c1OC)-c1ccc(NCc3ccccc3)c(=O)cc1C(NC(C)=O)CC2 (stereo not drawn), the inhibition rises from 104% to 112%.

Compared with COc1ccc(S(=O)(=O)N2c3ccc(F)cc3CCC2C)cc1 (stereo not drawn), COc1ccccc1NS(=O)(=O)c1ccc(-c2cnc(C3CC3)o2)cc1 is higher in inhibition: 71.7% for the first, 97.8% for the second.

Going from Cc1[nH]nc2c1-c1nc3ccccc3nc1C(C)(C)C2 to Cn1c(SC2=CS(=O)(=O)c3ccccc32)nc2ccccc21, the inhibition rises from 99.3% to 102%.

Compared with COc1ccc([C@]2(C(C)C)ON(c3ccccc3C(F)(F)F)C2=O)cc1, CC(C)n1c(SCc2ccccc2F)nc2c1c(=O)n(C)c(=O)n2C is higher in inhibition: 91.5% for the first, 95.1% for the second.

Compared with C[C@]12CCC(O)CC1CCC1C2CC[C@]2(C)C(c3cc(C(F)(F)F)n[nH]3)CCC12 (stereo partly drawn), CN1CCN(S(=O)(=O)c2ccc(Sc3nnnn3-c3ccccc3)c([N+](=O)[O-])c2)CC1 is lower in inhibition: 99.6% for the first, 99.5% for the second.

Going from CNc1ccc2ncc(-c3ccc(OC)c(OC)c3)n2n1 to O=C(Nc1cccnc1)c1sc2cccc(F)c2c1Cl, the inhibition falls from 118% to 92.7%.

First: COc1ccccc1-c1cc(NC=O)c2ncc(-c3ccc(F)cc3)n2c1
Second: O=C(NCCc1ccccc1)c1coc(=O)c(Br)c1
The inhibition of the first is lower: 75.8% [at 39.5 µM] for the first, 106% [at 39.5 µM] for the second.

Compound C=C(C)[C@@H]1CC[C@]2(C(=O)O)CC[C@]3(C)[C@H](CC[C@@H]4[C@@]5(C)CC[C@H](O)C(C)(C)[C@@H]5CC[C@]43C)[C@@H]12 has an inhibition of 57.6% [at 19.8 µM].
